Assay outcomes deposited in PubChem BioAssay by National Center for Advancing Translational Sciences (NCATS).
ELG1 DNA repair – blocks ELG1-dependent DNA repair in HEK293T cells. HEK293T ELG1-luciferase reporter, luminescence, 16 h; DNA damage induced by 5-fluorouridine. Potency, µM (highest dose often 46.1 µM), without a hit: top-dose activity change, negative = inhibition, usual class: inhibitors. hit rate 2.3% among 330,000. AID 504467; note: nearly all actives have a fitted effect of over 55% in size
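Step one: seed 2,000 cells per well. Step two: pin-transfer compound or DMSO alongside 5-fluorouridine. Step three: incubate 16 hr, 37 °C, 5% CO2. Step four: add ONE-Glo, wait 30 min, read luminescence.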
Gal4-VP16 FLuc – counter-screen for ROR gamma inhibitors: Gal4-VP16 reporter. Drosophila S2 Gal4-VP16 UAS-luciferase, luminescence, 20 h. Potency, µM (titrated, usually from 53.6 µM), for the others: at the highest dose activity, negative = inhibition, actives largely listed as inhibitors. hit rate 3.5% among 310,000. AID 2546;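 note: Gal4-VP16 expression switched on by copper sulfate through the metallothionein promoter; nearly all actives have a fitted effect of over 50% in size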
RORg inh – ROR gamma (mouse) transcription inhibition. P51450. Drosophila S2 Gal4-RORgamma UAS-luciferase reporter, 20 h. Potency, µM (highest dose often 53.6 µM), for inactives: at the top dose activity change, negative = inhibition, usual class: inhibitors. hit rate 5.4% among 310,000. AID 2551; note: nearly all actives have a fitted effect of over 60% in size
Target sequence (P51450 whole entry, looked up, the tested form may be a part): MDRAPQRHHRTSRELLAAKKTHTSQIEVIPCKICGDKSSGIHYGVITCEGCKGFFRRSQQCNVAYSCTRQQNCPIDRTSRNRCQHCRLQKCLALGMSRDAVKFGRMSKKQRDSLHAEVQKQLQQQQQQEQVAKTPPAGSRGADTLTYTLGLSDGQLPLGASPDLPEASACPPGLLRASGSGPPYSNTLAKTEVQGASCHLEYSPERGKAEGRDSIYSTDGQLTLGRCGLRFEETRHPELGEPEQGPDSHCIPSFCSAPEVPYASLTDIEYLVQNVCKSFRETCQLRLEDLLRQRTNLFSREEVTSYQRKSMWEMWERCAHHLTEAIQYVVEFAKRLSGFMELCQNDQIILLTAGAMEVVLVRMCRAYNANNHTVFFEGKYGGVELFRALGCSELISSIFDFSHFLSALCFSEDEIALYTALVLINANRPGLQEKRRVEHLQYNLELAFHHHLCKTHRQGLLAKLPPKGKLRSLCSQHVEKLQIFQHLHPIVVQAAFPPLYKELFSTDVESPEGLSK
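Luminescence from a UAS-regulated Photinus luciferase reporter in stably transfected Drosophila Schneider cells is measured; decreased signal marks ROR gamma inhibition. Fusion expression is induced by 700 uM copper sulfate for 20 hr.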
TDP1 cell noCPT – qHTS for Inhibitors of human tyrosyl-DNA phosphodiesterase 1 (TDP1): qHTS in cells in absence of CPT. Potency, µM (highest dose often 46.2 µM), for the others: top-dose activity change, negative = growth inhibition, hits mostly inhibitors. DT40 Tdp1-/- hTDP1 cells, no CPT, ATP luminescence, 48 h. hit rate 15% among 420,000; note: nearly all actives have a fitted effect of over 55% in size
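Growth of hTDP1-complemented DT40 Tdp1-knockout cells is measured by ATP luminescence after at least 48 hr compound exposure at 37 °C, with DMSO substituting for the 20 nM CPT used in the parallel screen.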
DT40 TDP1 CPT – growth inhibition of DT40 Tdp1-/-;hTDP1 cells with camptothecin (screen for TDP1 inhibitors). chicken DT40 Tdp1-/-;hTDP1 cells + 20 nM CPT, ATP luminescence, 48 h. Potency, µM (top dose mostly 46.2 µM), for the others: top-dose activity change, negative = growth inhibition, hits mostly inhibitors. hit rate 12% among 420,000; note: nearly all actives have a fitted effect of over 55% in size
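Cell growth measured by CellTiter-Glo luminescence after a minimum 48 h, 37 C compound exposure with 20 nM CPT in Tdp1-knockout DT40 cells stably expressing hTDP1, seeded 400/well; qHTS titration format.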
12-LOX inh – ALOX12 (human) lipoxygenase inhibition. hit rate 1.1% among 580,000. Potency, µM (highest dose often 108 µM), for the others: top-dose activity change, negative = inhibition, actives largely listed as inhibitors. AID 1671190. purified 12hLO, xylenol orange hydroperoxide absorbance
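Purified human 12hLO (150 nM final) in 25 mM Hepes, 0.01% Triton X-100, pH 7.0 was preincubated 15 min at room temperature with compound. Then 40 uM arachidonic acid was added, 30 min. Hydroperoxide was read by Fe-XO absorbance ratio 573/405 nm.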
Numbers without * were called inactive; ? = inconclusive; / = not tested or not shown; ! = a repeat was not active; [ ] = another dose, or the depositor's remark. The list is not random: actives were taken first. Their share in the collection is about 15%. Calls come from the whole dose curve; as a rule, active = well fitted curve in the direction sought with a large enough effect; inconclusive = small, poorly fitted or top-dose-only effect, or another doubt; inactive = no such curve, though single readings can be large; an effect the other way counts as inactive or inconclusive. % is set by controls: 0 for no effect and ±100 for the full control effect; potency is the fitted concentration of half-maximal effect.

SMILES	ELG1 DNA repair	Gal4-VP16 FLuc	RORg inh	TDP1 cell noCPT	DT40 TDP1 CPT	12-LOX inh
O=C(O)/C=C/c1ccc(-c2ccccc2)s1	/	/	/	/	/	25.3%
CCN(CC)c1nc(C)nc2c1cnn2CCc1ccccc1	?	19.1%	10.5%	14.6µM*	?	?
CN1CC(=O)N(c2ccccc2)Cc2c(NC3CCC3)ncnc21	/	/	/	/	/	29.2%[176 µM]
Clc1ccc(Cn2c(CN3CCCC3)nc3ccccc32)cc1	-1.5%	7.08µM*	2µM*!	7.18µM*	?	3.5%[22.9 µM]
Cc1oc(-c2ccc(Cl)cc2)nc1CSc1nc2c(c(=O)[nH]1)CCC2	/	/	/	/	/	22.8%
Cc1ccnn1CCC(=O)Nc1nn(C)c2cccc(N3CCOCC3)c12	/	/	/	/	/	-8.3%
Cc1cc(=O)oc2cc3occ(-c4ccc5ccccc5c4)c3cc12	/	/	/	/	/	-23.3%
O=C(c1cccc(F)c1)N1C[C@@H](CO)[C@H](c2nc(C3CC3)no2)C1	/	/	/	/	/	14.5%
COC(=O)c1ccc(CNc2ccc(C(C)=O)cc2)cc1	/	/	/	14.6µM*	?	4.7%
CN(C)c1ccc(N=Nc2ccccc2C(=O)O)cc1	/	/	/	-24.6%	?	/
COc1ccc(N2C(=O)c3ccc(C(=O)OC(C)C)cc3C2=O)cc1	6.8%	3.0%	?	5.8µM*	6.51µM*	-7.7%
Cc1ccc(-c2csc(N3CCC[C@@H]3C(=O)NCCn3c(-c4ccncc4)nc4ccccc43)n2)cc1	14.6µM*	?	-34.0%	13µM*	?	6.8%
Cc1nc2c(C(=O)NC(C)c3ccccc3)cnn2c(C)c1Cc1ccccc1 (stereo not given)	/	/	/	?	13µM*	?
COc1cccc(CNc2ccc3[nH]c(=O)[nH]c3c2)c1OCc1ccccc1F	9.2µM*	-13.9%	?	-27.4%	?	-29.6%
Cn1cc(C(=O)N/N=C/c2cccs2)c2ccccc21	?	?	10µM*	8.2µM*	5.8%	30.5%
COc1ccc(/C=C2\N=C(C)OC2=O)cc1OC(C)=O	3.5%	20.8%	3.5%	-15.7%	?	0.0%
CCN(CC)CCCn1c(-c2ccc(COc3cc(C)ccc3Cl)cc2)n[nH]c1=S	/	/	/	/	/	35.5µM*
COc1ccc(NC(=O)C2CCCN(S(=O)(=O)c3cn(C)cn3)C2)cc1Cl (stereo not given)	/	/	/	-25.2%	-27.6%	-25.5%
COc1cc(CNC(C)Cn2nc(C)cc2C)ccc1OCCN1CCCC1 (stereo not given)	/	/	/	/	/	37.2%
CC(C)c1ccc(Nc2n[nH]c(=S)s2)cc1	/	/	/	-29.3%	-22.5%	6.31µM*
CCc1noc(CC2CCOC3(CCN(S(=O)(=O)c4cccc(Cl)c4)CC3)C2)n1 (stereo not given)	/	/	/	/	/	9.7%
Cc1ccc(S(=O)(=O)N2C[C@H]3N(C(=O)OC(C)C)N(C(=O)OC(C)C)C[C@H](OC(=O)NC4CC4)[C@@]3(O)C2)cc1	/	/	/	?	-24.5%	?
COc1ccccc1NS(=O)(=O)c1cc(NC(=O)c2cc[n+]([O-])cc2)ccc1N1CCCC1	0.0%	-27.4%	-5.4%	?	?	?
Cc1ccc(NC(=O)c2cn(CCC#N)nc2-c2cccs2)cc1	/	/	/	/	/	-1.7%
COC(=O)[C@H](CCSC)NC(=O)c1cc2c(cn1)[nH]c1ccccc12	-1.1%	-0.4%	3.1%	7.31µM*	10.3µM*	/
O=C(CSc1nccn1Cc1ccc(F)cc1)Nc1ccc(F)cc1F	23.1µM*	-21.8%	2.4%	-24.6%	-22.7%	-19.1%
Cc1ccc(N2CCN(C(=O)c3c(C)oc4ncn(CC(C)C)c(=O)c34)CC2)c(C)c1	/	/	/	7.31µM*	29.1µM*	?
COc1ccc(C(=O)CCN2CCCCCC2)cc1	11.1%	5.01µM*	3.16µM*	3.16µM*	3.16µM*	-28.0%
